Results taken from the supplement of paper PMC6555819.

What was measured:
Assay in all cases: PBM binding z-score (relative to random genomic background probes); higher = stronger binding; sequences stand for … in GC…GCGATTGACAGCGTAGAATGAAGG
[1] = tested on: FXR:RXRa (NR concentration 270 nM, RXRa partner concentration 90 nM)
How it was run: (§1)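 Each nuclear receptor dimer, without ligand, was incubated for 1 h on custom Agilent 4×180K protein-binding microarrays. Binding was detected with antibodies against each partner (one per run), and scanned fluorescence was regression-normalized. The binding z-scores are referenced to random human genomic background probes.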

[2] = tested on: LXRa:RXRa (NR concentration 270 nM, RXRa partner concentration 90 nM)
How it was run: as §1

[3] = tested on: LXRa homodimer (NR concentration 270 nM)
How it was run: as §1

[4] = tested on: LXRb:RXRa (NR concentration 270 nM, RXRa partner concentration 90 nM)
How it was run: as §1

[5] = tested on: LXRb homodimer (NR concentration 270 nM)
How it was run: as §1

[6] = tested on: PPARa:RXRa (NR concentration 270 nM, RXRa partner concentration 90 nM)
How it was run: as §1

[7] = tested on: PPARg:RXRa (NR concentration 180 nM, RXRa partner concentration 90 nM)
How it was run: as §1

[8] = tested on: PPARg:RXRa 270nM:90nM, anti-RXR (NR concentration 270 nM, RXRa partner concentration 90 nM)
How it was run: as §1

[9] = tested on: PPARg:RXRa 30nM:10nM, anti-RXR (NR concentration 30 nM, RXRa partner concentration 10 nM)
How it was run: as §1

[10] = tested on: PPARg:RXRa 90nM:30nM, anti-RXR (NR concentration 90 nM, RXRa partner concentration 30 nM)
How it was run: as §1

[11] = tested on: PPARg:RXRa DBDmut IVT, anti-RXR (DBD mutation: RXRa K156A/R161A, NR concentration 270 nM, RXRa partner concentration 90 nM)
How it was run: as §1

[12] = tested on: PPARg:RXRa IVT, anti-PPARg (NR concentration 270 nM, RXRa partner concentration 90 nM)
How it was run: as §1

[13] = tested on: PPARg DBDmut:RXRa IVT, anti-PPARg (DBD mutation: PPARg1 K132A/R137A, NR concentration 270 nM, RXRa partner concentration 90 nM)
How it was run: as §1

[14] = tested on: PPARg DBDmut IVT, anti-PPARg (DBD mutation: PPARg1 K132A/R137A, NR concentration 270 nM)
How it was run: as §1

[15] = tested on: PPARg homodimer (NR concentration 180 nM)
How it was run: as §1

[16] = tested on: PXR:RXRa (NR concentration 270 nM, RXRa partner concentration 90 nM)
How it was run: as §1

[17] = tested on: PXR homodimer (NR concentration 270 nM)
How it was run: as §1

[18] = tested on: RARa:RXR (NR concentration 270 nM, RXRa partner concentration 90 nM)
How it was run: as §1

[19] = tested on: RARa homodimer (NR concentration 270 nM)
How it was run: as §1

[20] = tested on: RARb:RXRa (NR concentration 270 nM, RXRa partner concentration 90 nM)
How it was run: as §1

| Sequence | PBM binding z-score [1] | PBM binding z-score [2] | PBM binding z-score [3] | PBM binding z-score [4] | PBM binding z-score [5] | PBM binding z-score [6] | PBM binding z-score [7] | PBM binding z-score [8] | PBM binding z-score [9] | PBM binding z-score [10] | PBM binding z-score [11] | PBM binding z-score [12] | PBM binding z-score [13] | PBM binding z-score [14] | PBM binding z-score [15] | PBM binding z-score [16] | PBM binding z-score [17] | PBM binding z-score [18] | PBM binding z-score [19] | PBM binding z-score [20] |
| --- | --- | --- | --- | --- | --- | --- | --- | --- | --- | --- | --- | --- | --- | --- | --- | --- | --- | --- | --- | --- |
| TTTCAAAGTTCAAAGGTAACGTAAGTATCCACAC | 7.1 | 6.88 | 6.41 | 4.86 | 2.71 | 5.69 | 6 | 6.43 | 3.39 | 5.49 | 0.271 | 2.61 | 1.49 | 1.37 | 3.4 | 5.62 | 4.59 | 6.38 | 1.45 | 4.99 |
| GTACCGAGGTGAATAGGTCGTTGATGAGTAGGCG | 1.03 | 0.978 | -0.306 | 0.874 | -0.778 | 2.68 | 1.86 | 2.13 | 0.147 | 0.886 | 1.68 | 2.73 | -0.652 | -0.0941 | 1.09 | 0.905 | -0.18 | 2.02 | -0.153 | 2.03 |
| TCATATAGGTAAACAGGTGAAAGTCCGTAAGTTA | 0.771 | 1.07 | 0.337 | 0.884 | 0.0234 | 2.39 | 2.99 | 3.77 | 4.16 | 3.87 | 4.87 | 4.6 | 1.08 | 0.871 | 1.31 | 0.894 | 0.216 | 1.3 | 1.12 | 0.78 |
| GATACAGGGTCAGCTAGAGGCCAGCGTATGGAAA | 4.35 | 2.75 | -0.301 | 2.11 | -1.03 | 4.37 | 3.18 | 3.49 | 0.694 | 1.92 | 1.62 | 2.35 | -0.653 | -0.347 | 2.22 | 2.97 | -0.477 | 4.55 | -0.0319 | 4.21 |
| CCTACTGGGCCACGGTCATTGATCAGTCAAAGCA | -0.282 | -0.19 | 0.043 | -0.408 | -0.712 | 1.3 | 2.11 | 2.06 | -0.0299 | 1.1 | 4.71 | 5.29 | -0.475 | -0.479 | 0.397 | -0.436 | -0.0793 | -0.106 | -0.863 | 1.56 |
| AGGCAAAGTTCAGGACGAGGTAACGTAAAGCACG | 4.22 | 3.64 | 1.15 | 1.9 | 0.202 | 3.37 | 3.33 | 4.04 | 1.44 | 3.05 | -0.11 | 1.19 | 0.287 | -0.24 | 2.28 | 2.89 | 1.59 | 2.82 | 1.16 | 4.26 |
| GGAACGAGGACATTCGAGTTGATAGCATGGCGAT | 0.116 | -0.183 | -0.644 | -0.72 | -0.703 | -0.304 | 0.664 | -0.0182 | -0.118 | -0.155 | 0.421 | 0.192 | -0.159 | -0.578 | -0.204 | 0.468 | 0.409 | 0.177 | -0.136 | 0.344 |
| TCTCGGAGGACCCGAAAGGTCAGAGCTCGACATC | 2.35 | 2.99 | 1.17 | 2.77 | -0.541 | 3.34 | 0.565 | 2.23 | 2.07 | 2.11 | 1.1 | 0.853 | -0.22 | -0.929 | 1.7 | 3.45 | -0.23 | 4.13 | 0.185 | 3.68 |
| ATATGTGGGTTACATCCGGGTCATTCAGGCTATG | 2.27 | 4.1 | 1.26 | 3.06 | 1.12 | 4.12 | 5.38 | 4.48 | 2.02 | 3.36 | 6.84 | 6.81 | 2.1 | 2.31 | 2.37 | 3.72 | 2.92 | 3.51 | 1.06 | 2.01 |
| ACTCGGAGGACAAAGGTCAGAGCCACGCCAGTGA | 4.39 | 4.56 | 1.53 | 3.52 | 0.161 | 5.36 | 8.4 | 7.54 | 6.19 | 8.08 | 0.449 | 3.88 | 0.243 | 0.0578 | 3.83 | 4.03 | 0.202 | 5.5 | 1.68 | 4.73 |
| CAAACTAGGTCAAGCGGTCAAAGTCCGCTTCCCG | 5.13 | 4.54 | 4.1 | 2.97 | 0.774 | 5.57 | 8.35 | 7.55 | 5.13 | 7.38 | 8.54 | 8.61 | 4.37 | 1.14 | 3.03 | 2.21 | 0.102 | 3.33 | 0.747 | 4.62 |
| CCGACTGGGGCCTAAGGTTACCATAAGCCAGCCC | 0.328 | 1.58 | -0.169 | 0.716 | -1.28 | 1.26 | 0.941 | 2.51 | 0.0484 | 1.11 | -0.456 | -0.247 | -1.22 | -1.84 | 0.088 | 0.127 | -0.726 | 0.85 | 0.205 | 0.778 |
| CCGACTGGAGCAAAGGTTACCATACTCAGTACGA | 0.849 | 1.39 | 0.0439 | 1.71 | -0.613 | 4.5 | 8.49 | 8.31 | 8.2 | 8.54 | 2.35 | 3.51 | -0.17 | 0.137 | 0.916 | 1.77 | 0.124 | 2.73 | -0.322 | 1.74 |
